The results in this text go back to PubChem BioAssay (NCATS).

In assay [1] the target is Glucocorticoid receptor (Homo sapiens) (UniProt P04150). In words: GR-GFP Redistribution (AID 450;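 active means compounds whose dose series gives a full or clear partial fitted curve of increased nuclear translocation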; further: potency means the concentration at half of the fitted maximal effect). As to conditions: U2OS GR-GFP nuclear translocation, laser cytometry, 2 h.
The target is the same in assay [2]. Briefly: GR-EFC Redistribution (AID 451; calls by dose curve; further: potency means the concentration at half of the fitted maximal effect). To be noted: CHO-K1 GR-EFC translocation, beta-gal luminescence, 2 h. An outline of the steps: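 Translocation of GR-ED fusion to nuclear EA restores b-gal, read by luminescence after 1 h room-temperature detection. Engineered CHO-K1 biosensor cells, 1,000/well, exposed 2 h at 37 C to titrations up to 46 uM final.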
Assay [3] has as its target Mitogen-activated protein kinase 10 (Mus musculus) (UniProt Q61831). In words: JNK3 AlphaScreen Assay (AID 530; active means well fitted curve in either direction with a large enough effect, not every such curve was filed as active;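 further: kinase came from lysate of stimulated human HepG2 cells; signal reports phosphorylation of biotinylated GST-cJun 1-79 at Ser73 with 10 µM ATP; on the % scale 0 is the no-effect control and ±100 the full control effect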). To be noted: JNK3 lysate, c-Jun phosphorylation; series mostly up to 57.1 µM. An outline of the steps:
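Kinase buffer: 20 mM Tris-HCl pH 7.6, 10 mM MgCl2, 1 mM DTT, 0.1 mM Na3VO4, 0.01% Tween-20; ATP 10 uM. Substrate biotin-GST-cJun(1-79), enzyme from activated HepG2 lysates. Detection by Ser73 phospho-antibody AlphaScreen.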
Background: Bead proximity is the source of the signal in Alpha formats.

The target in assay [4] is 3',5'-cyclic-AMP phosphodiesterase 4B (Homo sapiens) (UniProt Q07343). In words: qHTS Assay for Inhibitors of PDE-IV (AID 607; active means well fitted activation curve with a large enough effect in the main read-out, with a control signal flat, not every such curve was filed as active; further: % of control where 0% means no effect). To be noted: HEK293 ACTOne CNG channel cells, membrane potential fluorescence; series mostly up to 22.9 µM. Put shortly:
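The readout is membrane depolarisation from a cAMP-sensing CNG channel, detected with a potential dye at ex 535/em 590. Cells were HEK293-derived (endogenous PDE-IV) at 1000 cells/well, titrated up to 22.9 uM final.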
(In general: qHTS replaces the single test concentration by a dilution series.)

Assay [5] concerns the target Ubiquitin carboxyl-terminal hydrolase 1 (Homo sapiens) (UniProt O94782). Briefly: Inhibitors of USP1/UAF1: Pilot qHTS (AID 504865).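 Further: rhodamine fluorescence freed from ubiquitin-rhodamine substrate followed over time; top concentration of the series differs between compounds; on the % scale 0 is the no-effect control and ±100 the full control effect; nearly all actives have a fitted effect of over 35% in size.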 To be noted: purified USP1/UAF1, Ub-rhodamine cleavage fluorescence; series mostly up to 114 µM. An outline of the steps: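 USP1/UAF1 complex (1nM) preincubated with compound 15 min at room temperature, then Ub-Rho substrate (150nM final) added. Fluorescence read kinetically at 480/540 nm, 6 reads every 60 seconds. Buffer: 50mM HEPES pH 7.8, 0.5mM EDTA, 0.1 mg/ml BSA, 1mM TCEP, 0.01% Tween-20.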

The target of assay [6] is DNA dC->dU-editing enzyme APOBEC-3G (Homo sapiens) (UniProt Q9HC16). Briefly: qHTS for inhibitors of Vif-A3G interactions: Validation (AID 588379). Further: 0% is about no effect. To be noted: Vif-A3G protein interaction assay; series mostly up to 46.1 µM. An outline of the steps: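 Yellow fluorescence (Ex 488, Em 500-530) of Vif-coexpressing HeLa A3G-eYFP cells, scanned by Acumen cytometer, reports blocked A3G degradation. Cells plated at 700/well overnight at 37 deg C before compound addition, then a further overnight compound incubation at 37 deg C.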

For assay [7], the system named is Zika virus NS2B-NS3 protease. Briefly: Primary screen GU AMC qHTS for Zika virus inhibitors (AID 1347154).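 Further: 0% = no-inhibitor control and -100% = no-enzyme control; nearly all actives have a fitted effect of over 70% in size.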 To be noted: Zika NS2B-NS3 unlinked protease, AMC fluorogenic substrate; series mostly up to 54.1 µM. Put shortly: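 Fluorogenic AMC-substrate cleavage by noncovalent NS2B-NS3 protease complex (25 nM, pH 8.0 Tris buffer with Tween 20) followed for 15 minutes at room temperature (~20% conversion). Percent inhibition from ex340/em450 signal change, fitted by 4-parameter Hill equation.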

Assay [8] in a line: Primary qHTS for small molecule stabilizers of the endoplasmic reticulum resident proteome: Secreted ER Calcium Modulated Protein (SERCaMP) assay (AID 1508630). Further: on the % scale 0 is the no-effect control and ±100 the full control effect. To be noted: SH-SY5Y GLuc-SERCaMP (Gaussia luciferase released on ER calcium loss) secretion, thapsigargin, luminescence; series mostly up to 38.4 µM. Put shortly: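 The SH-SY5Y reporter protocol was run at 3 concentrations up to 38.3 uM (primary) or 11 concentrations (follow-up): 16 h compound, 100 nM thapsigargin for 4 h, then extracellular luciferase luminescence.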

The target in assay [9] is Cytochrome P450 1A2 (Homo sapiens) (UniProt P05177). Briefly: p450-cyp1a2 (AID 410; calls by dose curve; further: potency means the concentration at half of the fitted maximal effect;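 on activity change, negative = inhibition: -100% = full effect of reference inhibitor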). As to conditions: recombinant CYP1A2, luciferin-ME demethylation, luminescence; series mostly up to 57 µM. An outline of the steps: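 Read-out is luminescence from luciferin produced by CYP1A2 demethylation of Luciferin-ME (100uM, at Km). Detection reagent stopped the 60 min NADPH-dependent reaction; signals were normalized to 57 uM furafylline.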

Assay [10] is described as follows: NFAT Signaling Pathway (AID 444; active means well fitted curve in either direction with a large enough effect, not every such curve was filed as active;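 further: carbachol stimulus at about its EC50 of 1 µM final; on the % scale 0 is the no-effect control and ±100 the full control effect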). As to conditions: Jurkat NFAT-bla M1, carbachol, beta-lactamase ratio, 5 h. An outline of the steps:
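Read-out: CCF4 FRET ratio (460 nm/530 nm) after 1 h RT dye loading, used for %activity and AC50 from titration series. Cells: Jurkat NFAT-β-lactamase/M1 line, treated with compound plus 1 uM carbachol for 5 h, 37 °C.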

The nature of assay [11]: Stat Signaling Pathway (AID 446; active means well fitted curve in either direction with a large enough effect, not every such curve was filed as active;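 further: ME-180 cervical cancer cells given 40 pM IL-6 alongside compound; SIE-controlled beta-lactamase reporter measured as 460/530 nm FRET emission ratio; on the % scale 0 is the no-effect control and ±100 the full control effect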). As to conditions: ME-180 SIE beta-lactamase reporter, IL-6 stimulated, 5 h. Put shortly: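 Emission at 460 and 530 nm (excitation 405 nm) reports SIE-controlled beta-lactamase in ME-180 cells. Cells received compound with 40 pM IL-6 for 5 hrs at 37 C; data scaled between 300 pM IL-6 and 125 nM JAK-inhibitor controls.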
The target in assay [12] is Guanine nucleotide-binding protein G(i) subunit alpha-1 (Homo sapiens) (UniProt P63096). In words: qHTS Assay for Inhibitors of RGS12 GoLoco Motif Activity (Green Fluorophore) (AID 879).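 Further: 0% = labeled peptide with Gαi1 and full inhibition = labeled peptide alone without protein; negative values mean loss of peptide binding seen as reduced polarization.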 As to conditions: Galphai1/FITC-RGS12 GoLoco peptide, fluorescence polarization; series mostly up to 57.1 µM. An outline of the steps:
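A drop in FITC polarization marked displacement of the FITC-tagged RGS12 GoLoco peptide (10 nM) from Gαi1 (50 nM). Compounds were incubated 10 min at room temperature in Tris pH 7.5 buffer containing 150 mM NaCl, 0.1 mM GDP and 0.05% NP40; unlabeled peptide titration served as control.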

Assay [13] addresses Pyruvate kinase (Leishmania mexicana) (UniProt Q27686). In words: qHTS Validation Assay for Inhibitors of Leishmania Mexicana Pyruvate Kinase (AID 945).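 Further: 0% = DMSO only neutral control wells.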 To be noted: purified L. mexicana pyruvate kinase, enzyme activity, E451W mutant enzyme; series mostly up to 57.5 µM. Put shortly:
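Pyruvate kinase activity of E451W LmPYK (0.2 nM) was followed as ATP output after 1 h at room temperature with 0.5 mM PEP and 0.1 mM ADP, detected by PKLight luminescence.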

Assay [14] in a line: AP1 Signaling Pathway (AID 357; active means well fitted curve in either direction with a large enough effect, not every such curve was filed as active). To be noted: ME-180 (cervical carcinoma) AP-1-bla reporter, EGF-induced, beta-lactamase ratio, 5 h. Put shortly:
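AP-1-bla ME-180 cells, Opti-MEM + 0.5% dialyzed FBS, plated overnight 37 °C. Cpd titration + EC50 EGF, 5 h 37 °C. CCF4 2.5 h RT; ex 405, em 460/530 ratio → %activity, AC50.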

Assay [15] has as its target Cytochrome P450 3A4 (Homo sapiens) (UniProt P08684). In words: qHTS Assay for Activators of Cytochrome P450 3A4 (AID 885). Further: nearly all actives have a fitted effect of over 65% in size. As to conditions: recombinant CYP3A4, Luciferin-PPXE luminescence, 60 min; series mostly up to 57.1 µM. An outline of the steps: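 Activators are scored by enhanced luminescence from CYP3A4 conversion of luciferin-PPXE (25uM, equal to KM) to luciferin, after 60 min at RT with an NADPH-regenerating system.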

The target in assay [16] is Cytochrome P450 2D6 (Homo sapiens) (UniProt P10635). In words: qHTS Assay for Inhibitors and Substrates of Cytochrome P450 2D6 (AID 891). Further: potency means the concentration at half of the fitted maximal effect; nearly all actives have a fitted effect of over 60% in size. To be noted: recombinant CYP2D6, luciferin-ME EGE luminescence; series mostly up to 57.1 µM. An outline of the steps:
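Luminescent read-out of luciferin formed by 5 nM human CYP2D6 demethylating 30 uM Luciferin-ME EGE (Km level) over 60 min at room temperature after NADPH regeneration addition. Data normalized to full inhibition by 1.43 uM quinidine.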

Molecules are shown by their SMILES. Several values for one entry are separate records, joined by “and”; a condition that tells them apart may be missing. Equal entries are not always repeated. A number with no mark means an inactive call. Records with an inconclusive call do not appear. Activity calls are given as the source filed them. Unless noted, the call rests on the fitted dose curve; in most records, active means well fitted curve in the direction sought with a large enough effect; inconclusive means small, poorly fitted or top-dose-only effect, or another doubt; inactive means no such curve, though single readings can be large; an effect the other way counts as inactive or inconclusive. Some results are limits rather than exact numbers.

Pyruvate kinase (Leishmania mexicana), sequence (Q27686 2-499 E452W): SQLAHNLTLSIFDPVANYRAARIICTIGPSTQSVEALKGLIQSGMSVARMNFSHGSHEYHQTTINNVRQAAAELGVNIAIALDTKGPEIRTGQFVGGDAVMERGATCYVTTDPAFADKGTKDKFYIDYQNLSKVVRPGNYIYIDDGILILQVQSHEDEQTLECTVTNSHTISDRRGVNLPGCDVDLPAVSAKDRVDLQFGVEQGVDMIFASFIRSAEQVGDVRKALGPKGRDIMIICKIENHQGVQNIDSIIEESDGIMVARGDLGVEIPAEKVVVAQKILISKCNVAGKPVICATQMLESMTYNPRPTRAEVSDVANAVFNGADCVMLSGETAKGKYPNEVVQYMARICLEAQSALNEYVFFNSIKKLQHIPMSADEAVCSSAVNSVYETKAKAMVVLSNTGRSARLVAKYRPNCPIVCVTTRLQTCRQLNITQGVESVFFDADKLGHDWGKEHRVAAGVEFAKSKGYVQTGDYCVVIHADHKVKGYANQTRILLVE
DNA dC->dU-editing enzyme APOBEC-3G (Homo sapiens), sequence (Q9HC16 whole entry, looked up): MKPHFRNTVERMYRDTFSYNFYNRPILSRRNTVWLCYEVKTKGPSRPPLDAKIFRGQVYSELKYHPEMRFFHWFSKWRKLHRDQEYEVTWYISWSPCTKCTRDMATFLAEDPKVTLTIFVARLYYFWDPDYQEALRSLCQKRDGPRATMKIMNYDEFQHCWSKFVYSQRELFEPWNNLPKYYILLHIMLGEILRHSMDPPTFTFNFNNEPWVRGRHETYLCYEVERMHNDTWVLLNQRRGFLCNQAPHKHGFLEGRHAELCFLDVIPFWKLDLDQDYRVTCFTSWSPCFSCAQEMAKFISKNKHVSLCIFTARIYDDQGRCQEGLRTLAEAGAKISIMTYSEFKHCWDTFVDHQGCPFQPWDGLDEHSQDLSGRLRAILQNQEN
Ubiquitin carboxyl-terminal hydrolase 1 (Homo sapiens), sequence (O94782 whole entry, looked up): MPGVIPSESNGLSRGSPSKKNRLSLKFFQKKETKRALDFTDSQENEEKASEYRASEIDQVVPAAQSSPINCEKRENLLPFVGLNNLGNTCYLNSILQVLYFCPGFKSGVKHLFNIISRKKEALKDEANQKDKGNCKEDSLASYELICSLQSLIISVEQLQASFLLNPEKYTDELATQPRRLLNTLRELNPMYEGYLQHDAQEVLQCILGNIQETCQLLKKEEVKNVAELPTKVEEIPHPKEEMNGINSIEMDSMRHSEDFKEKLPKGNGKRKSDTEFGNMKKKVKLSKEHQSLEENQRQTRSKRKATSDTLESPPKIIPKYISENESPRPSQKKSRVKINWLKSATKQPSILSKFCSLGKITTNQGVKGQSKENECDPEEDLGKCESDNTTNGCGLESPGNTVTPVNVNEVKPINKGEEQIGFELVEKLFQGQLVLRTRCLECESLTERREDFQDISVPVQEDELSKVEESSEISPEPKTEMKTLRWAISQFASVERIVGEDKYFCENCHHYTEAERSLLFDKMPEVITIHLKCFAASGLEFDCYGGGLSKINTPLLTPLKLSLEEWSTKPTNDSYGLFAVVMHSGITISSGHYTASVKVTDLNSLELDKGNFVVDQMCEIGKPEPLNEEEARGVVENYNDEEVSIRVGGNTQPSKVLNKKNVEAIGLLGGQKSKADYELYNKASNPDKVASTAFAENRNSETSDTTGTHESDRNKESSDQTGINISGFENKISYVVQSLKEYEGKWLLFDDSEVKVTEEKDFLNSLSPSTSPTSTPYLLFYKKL
Cytochrome P450 1A2 (Homo sapiens), sequence (P05177 whole entry, looked up): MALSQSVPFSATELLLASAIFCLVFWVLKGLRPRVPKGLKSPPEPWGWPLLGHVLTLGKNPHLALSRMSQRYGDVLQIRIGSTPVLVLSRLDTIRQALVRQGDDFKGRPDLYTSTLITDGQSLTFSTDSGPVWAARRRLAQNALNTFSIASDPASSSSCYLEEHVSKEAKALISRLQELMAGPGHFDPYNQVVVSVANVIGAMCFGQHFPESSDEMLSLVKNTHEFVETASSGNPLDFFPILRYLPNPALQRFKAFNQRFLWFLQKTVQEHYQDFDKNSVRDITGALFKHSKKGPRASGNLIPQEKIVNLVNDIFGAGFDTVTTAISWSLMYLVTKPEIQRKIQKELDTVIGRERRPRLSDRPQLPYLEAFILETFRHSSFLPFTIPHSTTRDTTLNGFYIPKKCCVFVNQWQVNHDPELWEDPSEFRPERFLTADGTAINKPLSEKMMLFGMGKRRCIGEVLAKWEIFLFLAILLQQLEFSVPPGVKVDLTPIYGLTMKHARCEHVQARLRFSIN
Glucocorticoid receptor (Homo sapiens), sequence (P04150 whole entry, looked up, the tested form may be a part): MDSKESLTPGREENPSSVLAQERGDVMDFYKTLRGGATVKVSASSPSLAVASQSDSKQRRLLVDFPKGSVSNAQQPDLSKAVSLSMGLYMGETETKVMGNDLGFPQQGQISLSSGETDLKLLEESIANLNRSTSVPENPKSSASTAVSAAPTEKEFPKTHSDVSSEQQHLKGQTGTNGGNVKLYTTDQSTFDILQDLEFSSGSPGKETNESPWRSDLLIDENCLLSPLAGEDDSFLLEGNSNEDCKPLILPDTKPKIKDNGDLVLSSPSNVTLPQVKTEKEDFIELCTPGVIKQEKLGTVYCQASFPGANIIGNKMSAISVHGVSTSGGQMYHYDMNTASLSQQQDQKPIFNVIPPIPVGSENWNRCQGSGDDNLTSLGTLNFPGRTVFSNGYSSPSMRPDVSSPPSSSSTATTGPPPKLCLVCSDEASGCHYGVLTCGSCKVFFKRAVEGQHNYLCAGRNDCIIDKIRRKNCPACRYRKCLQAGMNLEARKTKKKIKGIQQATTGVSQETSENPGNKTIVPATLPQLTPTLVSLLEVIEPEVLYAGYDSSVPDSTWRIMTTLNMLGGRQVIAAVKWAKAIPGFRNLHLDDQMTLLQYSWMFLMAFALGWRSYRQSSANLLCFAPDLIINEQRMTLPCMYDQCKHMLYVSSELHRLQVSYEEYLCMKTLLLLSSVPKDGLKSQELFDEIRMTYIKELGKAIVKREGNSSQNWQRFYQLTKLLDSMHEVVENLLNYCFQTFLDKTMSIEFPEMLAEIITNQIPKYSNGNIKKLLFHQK
3',5'-cyclic-AMP phosphodiesterase 4B (Homo sapiens), sequence (Q07343 whole entry, looked up): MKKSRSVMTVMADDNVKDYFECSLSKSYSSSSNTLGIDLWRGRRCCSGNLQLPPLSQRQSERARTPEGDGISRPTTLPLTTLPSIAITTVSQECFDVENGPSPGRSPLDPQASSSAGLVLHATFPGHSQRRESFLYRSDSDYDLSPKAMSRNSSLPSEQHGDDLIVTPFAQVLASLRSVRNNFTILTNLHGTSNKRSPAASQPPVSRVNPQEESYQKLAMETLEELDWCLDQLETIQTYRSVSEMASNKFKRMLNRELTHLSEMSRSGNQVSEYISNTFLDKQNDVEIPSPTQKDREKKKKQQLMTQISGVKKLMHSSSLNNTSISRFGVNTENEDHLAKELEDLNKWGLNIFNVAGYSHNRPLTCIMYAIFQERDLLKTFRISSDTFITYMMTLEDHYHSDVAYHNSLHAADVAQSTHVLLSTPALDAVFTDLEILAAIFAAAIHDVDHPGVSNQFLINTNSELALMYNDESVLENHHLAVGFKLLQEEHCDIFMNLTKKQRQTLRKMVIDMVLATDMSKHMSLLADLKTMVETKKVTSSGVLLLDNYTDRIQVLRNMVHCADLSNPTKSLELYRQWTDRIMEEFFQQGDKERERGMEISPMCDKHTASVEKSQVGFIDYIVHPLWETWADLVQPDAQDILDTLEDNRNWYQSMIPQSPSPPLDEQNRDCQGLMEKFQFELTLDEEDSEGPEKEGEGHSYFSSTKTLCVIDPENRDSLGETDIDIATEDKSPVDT
Guanine nucleotide-binding protein G(i) subunit alpha-1 (Homo sapiens), sequence (P63096 whole entry, looked up): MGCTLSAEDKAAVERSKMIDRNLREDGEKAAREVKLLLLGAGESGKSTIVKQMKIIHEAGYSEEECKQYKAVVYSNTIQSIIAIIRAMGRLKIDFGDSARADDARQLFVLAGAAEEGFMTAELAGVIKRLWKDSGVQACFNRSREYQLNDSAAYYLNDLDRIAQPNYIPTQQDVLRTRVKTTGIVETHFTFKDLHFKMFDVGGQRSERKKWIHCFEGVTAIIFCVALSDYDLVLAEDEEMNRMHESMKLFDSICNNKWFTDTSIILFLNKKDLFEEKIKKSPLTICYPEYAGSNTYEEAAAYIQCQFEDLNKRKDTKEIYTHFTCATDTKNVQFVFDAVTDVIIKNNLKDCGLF
Cytochrome P450 3A4 (Homo sapiens), sequence (P08684 whole entry, looked up): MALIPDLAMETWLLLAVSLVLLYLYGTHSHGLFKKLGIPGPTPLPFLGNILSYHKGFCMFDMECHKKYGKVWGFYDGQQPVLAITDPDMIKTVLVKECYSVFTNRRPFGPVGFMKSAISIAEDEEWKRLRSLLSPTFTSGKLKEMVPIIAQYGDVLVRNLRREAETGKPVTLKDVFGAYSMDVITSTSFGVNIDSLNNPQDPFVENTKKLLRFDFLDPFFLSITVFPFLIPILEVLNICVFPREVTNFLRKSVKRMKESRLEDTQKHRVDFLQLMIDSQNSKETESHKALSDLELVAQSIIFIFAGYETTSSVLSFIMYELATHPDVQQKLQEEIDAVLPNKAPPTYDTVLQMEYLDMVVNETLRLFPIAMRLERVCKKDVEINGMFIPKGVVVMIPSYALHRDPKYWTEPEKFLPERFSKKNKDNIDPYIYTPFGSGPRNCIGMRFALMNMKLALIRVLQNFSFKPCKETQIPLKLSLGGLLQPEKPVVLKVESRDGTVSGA

For the compound `O=C1CCc2c(ccc3ccccc23)O1`, the Potency in assay [1] and in [2] was above 46 µM in each case. Also, the Potency entry in assay [3], in assay [4], in [5], in [6], in assay [7] and in [8] was “inactive” each time.

For the compound `C[N+](C)(C)CCC(=O)c1cccc2ccccc12`, the values for the Potency in [9], in [1] and in assay [2] were 7.94 µM (active), above 46 µM and above 46 µM, respectively. In [10] (at 38 µM (top of the series)), the activity change, negative = inhibition was 13.8% (active). For the same compound, in [11] (at 38 µM (top of the series)), the activity, negative = inhibition is -81.5% (active). Moreover, the Potency result in [3], in assay [4], in [13], in [7] and in assay [8] was “inactive” throughout. The compound was classed as inactive in assay [12].

As for `C[C@@H](CCc1ccc(O)cc1)NCCc1ccc(O)c(O)c1`, the activity change, negative = inhibition is 1.11% in assay [14] (at 17.2 µM (top of the series)), -3.98% in [14] (at 38 µM (top of the series)), -17.4% in assay [10] (at 17.2 µM (top of the series)) and -12.7% in assay [10] (at 38 µM (top of the series)). For the same compound, the Potency result in assay [9], in [3], in assay [4], in assay [15], in assay [13] and in [5] was “inactive” throughout. Besides, the Potency entry in assay [6], in assay [7] and in [8] was “inactive” in each case. The results for the activity, negative = inhibition in assay [11] (at 17.2 µM (top of the series)) and in assay [11] (at 38 µM (top of the series)) were 13.9% and -16.8%, respectively. Also, the Potency was > 46 µM and > 20.6 µM in assay [1]; > 46 µM and > 20.6 µM in assay [2]. In addition, the result in assay [12] was inactive.

In the case of `N#CC(=C(/N)Sc1ccccc1N)/C(C#N)=C(\N)Sc1ccccc1N`, the Potency entry in assay [7] and in [8] was “inactive” each time.

Take `Cc1ccc(NC2=CC(=O)c3sc(C)nc3C2=O)cc1`: the Potency result in [7] and in assay [8] was “inactive” in each case.

On to `C[C@](O)(C(=O)Nc1ccc(S(=O)(=O)c2ccccc2)cc1)C(F)(F)F`, for which the Potency is 39.8 µM (active) in [9], above 46 µM in [1] and above 46 µM in assay [2]. The Potency result in assay [3], in assay [5], in assay [6], in assay [7] and in assay [8] was “inactive” each time.

Regarding `c1ccc(-c2n[nH]c3c2oc2ccccc23)cc1`, the Potency result in [7] and in assay [8] was “inactive” throughout.

For the compound `CN[C@@H]1[C@H](O)[C@H](O[C@@H]2[C@H](O)[C@@H](O[C@H]3O[C@H]([C@@H](C)NC)CC[C@H]3N)[C@@H](N)C[C@H]2N)OC[C@]1(C)O`, the Potency entry in assay [7] and in assay [8] was “inactive” throughout.

Consider `CC(C)[C@H](CO)Nc1nc(Nc2cc(N)cc(Cl)c2)c2ncn(C(C)C)c2n1`, for which the figures for the Potency in [9], in assay [1] and in [2] were 0.501 µM (active), above 46 µM and above 46 µM, respectively. Besides, the Potency entry in assay [3], in assay [6], in assay [7] and in assay [8] was “inactive” in each case.

`COc1ccc2[nH]c(I)c(CCNC(C)=O)c2c1`: the activity change, negative = inhibition in assay [14] (at 38 µM (top of the series)) is -7.67%; in assay [10] (at 38 µM (top of the series)) it was -1.64%. Also, in [11] (at 38 µM (top of the series)), the activity, negative = inhibition was 3.36%. Moreover, the Potency in [1] and in assay [2] was above 46 µM in each case. In addition, the Potency result in assay [4], in [6], in assay [7] and in assay [8] was “inactive” throughout.

Turning to `C=CCN1CCc2cc(O)c(O)cc2[C@H](c2ccccc2)C1`, the activity change, negative = inhibition in assay [14] (at 38 µM (top of the series)) was -3.34%; in assay [10] (at 38 µM (top of the series)), -18.1%. Further, the Potency result in [9], in [3], in [4], in [13], in assay [6] and in assay [7] was “inactive” each time. Besides, in assay [8], the Potency entry was “inactive”. In addition, the activity, negative = inhibition in assay [11] (at 38 µM (top of the series)) was -21%. Moreover, the Potency in assay [1] was above 46 µM; in [2], above 46 µM; in [16] it was 0.398 µM (active). For the same compound, the outcome in [12] was inactive.
